Drawing on the supplement of paper PMC7156485, this text covers cell number and H1.0 immunofluorescence intensity for 20 compounds.

Holding throughout (conditions): concentration: 10 µM; 24 h
Experiment [1] deals with HCC1569. Kind of experiment: cell number relative to DMSO (% of DMSO); higher = more cells (less growth inhibition / toxicity). In outline: (§1)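 Six fields per well were imaged at ×10 after the cells were fixed in 3.7% formaldehyde and stained with a rabbit anti-H1.0 antibody, an AlexaFluor 647 secondary and DAPI. The HCC1569 and TDF cells had been plated at 800 per well in 384-well plates (RPMI, 10% FBS) and treated in triplicate with compounds at 10 µM for 24 h at 37 °C. The values are the median of replicates of H1.0 nuclear intensity or cell number, as percent of the plate control. Smoothing for positional effects was applied to HCC1569 data.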

Experiment [2] has as its system TDF. The description is as above. In outline:
as §1

For experiment [3], the system named is TDF. Kind of experiment: H1.0 immunofluorescence intensity relative to DMSO (% of DMSO); higher = stronger H1.0 induction, active = 120 or more. In a few lines: as §1
In experiment [4] the test system is HCC1569. Kind of experiment: H1.0 immunofluorescence intensity relative to DMSO (% of DMSO); higher = stronger H1.0 induction, active = 140 or more. In a few lines:
as §1

± gives the standard deviation of the averaged measurements.
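For H1.0 immunofluorescence intensity relative to DMSO in this document: TDF is a line of transformed human dermal fibroblasts of mesenchymal origin.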
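For cell number relative to DMSO in this document: TDF denotes transformed human dermal fibroblasts of mesenchymal origin.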

Consider `CCCC(=O)NCCc1c2n(c3ccc(OC)cc13)Cc1ccccc1-2`, for which the cell number stood at 92.4 with HCC1569 [1] and 99.3 in the experiment on TDF [2]. For the same compound, the values for the H1.0 immunofluorescence intensity in the experiment on TDF [3] and with HCC1569 [4] were 97.1 (inactive) and 108 (inactive), respectively.

As to `CN(C)CCC(c1ccc(Cl)cc1)c1ccccn1.O=C(O)C=CC(=O)O` (racemic), the cell number in the experiment with HCC1569 [1] came out at 96.1; in the experiment with TDF [2], 107. The H1.0 immunofluorescence intensity in the experiment with TDF [3] is 103 (inactive); with HCC1569 [4], 94.5 (inactive).

For `CC(C)(C=O)Cc1cc(C(C)(C)C)c(O)c(C(C)(C)C)c1`, the cell number with HCC1569 [1] turned out to be 109; in the experiment on TDF [2], 106. The H1.0 immunofluorescence intensity is 92 (inactive) in the experiment with TDF [3] and 97.1 (inactive) with HCC1569 [4].

With `OCC1OC(n2cnc3c(NC4CC5CCC4C5)ncnc32)C(O)C1O` (stereo not given), the cell number is 99.1 in the experiment on HCC1569 [1] and 92.5 in the experiment on TDF [2]. Besides, the H1.0 immunofluorescence intensity in the experiment on TDF [3] was 96.9 (inactive); in the experiment with HCC1569 [4], 91.9 (inactive).

For the compound `CC1COc2c(C3(N)CC3)c(F)cc3c(=O)c(C(=O)O)cn1c23` (stereo not given) [Pazufloxacin], the results for the cell number with HCC1569 [1] and with TDF [2] were 104 and 110, respectively. Moreover, the values for the H1.0 immunofluorescence intensity in the experiment with TDF [3] and in the experiment with HCC1569 [4] were 94.1 (inactive) and 104 (inactive), respectively.

As for `CCCCCCCCCCCCCC=CC(O)C(CO)NC(=O)CCCCCCC` (stereo not given) [C8 Ceramide], the cell number in the experiment with HCC1569 [1] worked out at 102; with TDF [2], 99.5. Also, the H1.0 immunofluorescence intensity was 101 (inactive) with TDF [3] and 99.8 (inactive) in the experiment with HCC1569 [4].

`C#Cc1cccc(Nc2ncnc3cc(OCCOC)c(OCCOC)cc23)c1` [Erlotinib]: the cell number with HCC1569 [1] came to 94.8 ± 8; in the experiment with TDF [2], 94.5 ± 3.9. Moreover, the H1.0 immunofluorescence intensity in the experiment on TDF [3] is 91.3 (inactive); in the experiment on HCC1569 [4], 108 (inactive).

On to `C=CC[N+]1(C2CC3C4CCC5CC(O)C(N6CCOCC6)CC5(C)C4CCC3(C)C2OC(C)=O)CCCC1.[Br-]` (stereo not given) [Rocuronium bromide], for which the values for the cell number in the experiment with HCC1569 [1] and with TDF [2] were 107 and 104, respectively. Moreover, the H1.0 immunofluorescence intensity was 99.6 (inactive) with TDF [3] and 99.4 (inactive) with HCC1569 [4].

For the compound `COc1c(N2CC3CCCNC3C2)c(F)cc2c(=O)c(C(=O)O)cn(C3CC3)c12.Cl` (stereo not given) [Moxifloxacin.HCl], the cell number with HCC1569 [1] came out at 101; in the experiment with TDF [2] it was 122. Besides, the H1.0 immunofluorescence intensity in the experiment with TDF [3] is 96.7 (inactive); in the experiment on HCC1569 [4], 97.9 (inactive).

As for `COc1ccc(C=Cc2cc(OC)cc(=O)o2)cc1` [Yangonin], the figures for the cell number in the experiment on HCC1569 [1] and in the experiment on TDF [2] were 98.9 and 80.2, respectively. The H1.0 immunofluorescence intensity with TDF [3] is 104 (inactive); in the experiment with HCC1569 [4] it was 100 (inactive).

Consider `C=CC(C)(O)CCC1C(=C)CCC2C(C)(C)CCCC12C` (stereo not given) [Manool], for which the cell number was 104 in the experiment on HCC1569 [1] and 87.8 with TDF [2]. Also, the H1.0 immunofluorescence intensity is 99.4 (inactive) in the experiment with TDF [3] and 90.8 (inactive) with HCC1569 [4].

Regarding `CC(=O)O.O=C(O)c1ccc2c3c1cccc3c(=O)n1c3ccccc3nc21`, the cell number came out at 99.7 in the experiment on HCC1569 [1] and 89.6 in the experiment on TDF [2]. The values for the H1.0 immunofluorescence intensity in the experiment on TDF [3] and in the experiment with HCC1569 [4] were 91.3 (inactive) and 105 (inactive), respectively.

As to `CCOC(=O)C12CC1C(=NO)c1ccccc1O2` (stereo not given), the cell number in the experiment on HCC1569 [1] came to 100; in the experiment with TDF [2] it was 105. For the same compound, the results for the H1.0 immunofluorescence intensity in the experiment with TDF [3] and in the experiment on HCC1569 [4] were 93.9 (inactive) and 97.2 (inactive), respectively.

On to `COC(=O)C1=C(C)NC(C)=C(C(=O)OCCCN2CCC(c3ccccc3)(c3ccccc3)CC2)C1c1cccc([N+](=O)[O-])c1` (stereo not given) [Niguldipine], for which the cell number was found to be 88.2 with HCC1569 [1] and 99 with TDF [2]. Further, the H1.0 immunofluorescence intensity was 98.5 (inactive) with TDF [3] and 126 (inactive) in the experiment on HCC1569 [4].

Take `CC(c1cc2ccccc2s1)N(O)C(N)=O` (stereo not given) [Zileuton]: the cell number in the experiment on HCC1569 [1] is 102; in the experiment on TDF [2] it was 98.4. The figures for the H1.0 immunofluorescence intensity in the experiment with TDF [3] and in the experiment on HCC1569 [4] were 94.2 (inactive) and 101 (inactive), respectively.

With `CCCCN1CCCCC1C(=O)Nc1c(C)cccc1C` (stereo not given) [Bupivacaine], the cell number was 97.9 in the experiment with HCC1569 [1] and 108 in the experiment on TDF [2]. For the same compound, the results for the H1.0 immunofluorescence intensity in the experiment with TDF [3] and in the experiment with HCC1569 [4] were 101 (inactive) and 120 (inactive), respectively.

In the case of `CC(C)C(CO)Nc1nc(Nc2cccc(Cl)c2)c2ncn(C(C)C)c2n1` (stereo not given), the cell number in the experiment on HCC1569 [1] is 65.5; in the experiment with TDF [2], 60.6. Also, the H1.0 immunofluorescence intensity in the experiment with TDF [3] is 120 (inactive); in the experiment on HCC1569 [4], 174 (active).

In the case of `COc1ccccc1NC(=O)Nc1nc(-c2cccnc2)nc2ccccc12`, the cell number came to 97.6 in the experiment on HCC1569 [1] and 102 in the experiment on TDF [2]. Moreover, the figures for the H1.0 immunofluorescence intensity with TDF [3] and in the experiment on HCC1569 [4] were 95.1 (inactive) and 104 (inactive), respectively.

As to `CN1CCCC1c1cccnc1` (single isomer, unassigned; (-)) [(-)-Nicotine], the figures for the cell number in the experiment on HCC1569 [1] and with TDF [2] were 99.2 and 114, respectively. The H1.0 immunofluorescence intensity with TDF [3] was 94.2 (inactive); in the experiment with HCC1569 [4], 80 (inactive).

Consider `Cc1ccc(OCCSc2ncccn2)c(Br)c1` [2-{[2-(2-bromo-4-methylphenoxy)ethyl]sulfanyl}pyrimidine], for which the cell number in the experiment on HCC1569 [1] came out at 100; with TDF [2], 105. Also, the H1.0 immunofluorescence intensity with TDF [3] is 94 (inactive); in the experiment with HCC1569 [4] it was 107 (inactive).
